Assay in all cases: NCI-60 one-dose screen, 48 h (100 = growth as untreated, 0 = no growth, -100 = all killed)
Common to all, as to conditions: 10 µM unless noted

Test [1] deals with HCT-15 colon.
For test [2], the system named is HT29 colon.
Test [3] deals with SNB-75 CNS.
For test [4], the system named is SNB-19 CNS.
For test [5], the system named is U251 CNS.
The test system of test [6] is PC-3 prostate.
For test [7], the system named is SK-MEL-5 melanoma.
Test [8] relates to UACC-62 melanoma.
Test [9] has as its system LOX IMVI melanoma.
In test [10] the test system is SK-MEL-28 melanoma.

Molecules are shown by their SMILES. This is part of a sample that, as a whole, favours compounds with a hit. Of some 83,000 tested, about 20% had one in any assay.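 The endpoint reported here, percent growth, reads 100 for growth as untreated, 0 for no net growth and -100 for all cells dead.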 Values without a mark were called inactive. Activity calls are given as the source filed them. The calls were made as follows: active = growth percent below 10; inactive = the rest.

With `CN1CCN(Cc2ccc(NC(=O)c3cncc(C#Cc4cnn5ccccc45)c3)cc2C(F)(F)F)CC1`, the growth was 0.133% (active) in test [1]; 4.53% (active) in [2]; 13.6% in [3]; 5.8% (active) in test [4]; 7.18% (active) in test [5]; -4.22% (active) in test [6]. Besides, the growth in test [7] was 14.9%; in test [8], 13.8%; in test [9], -39.6% (active); in [10], 25%.
For `O=C(N/N=C/c1ccc(Cl)cc1Cl)c1ccc2nc(-c3ccc(Cl)cc3)[nH]c2c1`, the growth was 4.69% (active) in [1]; 1.67% (active) in [2]; 98.4% in [3]; 4.35% (active) in test [4]; -15.2% (active) in [5]; -24.9% (active) in [6]. Also, the growth in test [7] was 36.2%; in test [8], 16.8%; in test [9], -55.9% (active); in [10], -9.23% (active).
Take `COc1cc2ncnc(Nc3ccc(F)c(Cl)c3)c2cc1OCC(=O)N1CCN(c2ccc(F)cc2)CC1`: the growth in [1] was 92.7%; in test [2], 86.7%; in test [3], 91.2%; in test [4] it was 83.6%; in test [5], 107%; in [6] it was 94.6%. For the same compound, the growth in [7] was 98.2%; in test [8], 87.9%; in test [9], 93.3%; in test [10], 98.4%.
On to `CCN1CCN(CC(=O)Nc2nc3ccc(NCc4ccc(Br)cc4)cc3s2)CC1`, for which the growth in [1] is -18.8% (active); in test [2], 2.33% (active); in [3] it was 89.4%; in [4], 76.3%; in test [5] it was 52.9%; in test [6], 44.6%. The growth was 47.6% in [7], -47.1% (active) in test [8], -76.4% (active) in test [9] and -66.6% (active) in [10].
As to `N#C/C(=C\c1ccc(Cl)cc1Cl)C(=O)Nc1ncc(Cc2ccc(Cl)c(Cl)c2)s1`, the growth in test [1] is 37.7%; in test [2] it was 66.3%; in test [3], 97.9%; in test [4] it was 97.7%; in [5], 90.9%; in [6] it was 79.3%. In addition, the growth in [7] was 97.8%; in test [8], 35.2%; in test [9], 34.4%; in test [10] it was 99.6%.
`C=C(CO)[C@@H]1CC[C@]2(COC3CCCCO3)CC[C@]3(C)[C@H](CC[C@@H]4[C@@]5(C)C=C(C=O)C(=O)C(C)(C)[C@@H]5CC[C@]43C)[C@@H]12` (stereo not given in full): the growth is -90.5% (active) in test [1]; -83.6% (active) in test [2]; -51.6% (active) in [3]; -83.8% (active) in test [4]; -88.6% (active) in test [5]; -82.5% (active) in test [6]. Moreover, the growth in test [7] was -95.1% (active); in [8], -76.7% (active); in test [9] it was -88.4% (active); in test [10] it was -71.3% (active).
Consider `CCCCn1sc(=O)n(Cc2ccc(CNC(=O)OCc3ccc4c(Br)cc(Br)c(O)c4n3)cc2)c1=O`, for which the growth in test [1] is 9.07% (active); in test [2], 96.4%; in [3], 14.4%; in test [4], 37.4%; in test [5], 11.2%; in [6], 18.9%. The growth is -35.2% (active) in test [7], 37.6% in test [8], 22.9% in test [9] and 67.4% in test [10].
On to `Fc1ccc2c(c1)c(-c1nc(-c3c[nH]c4ncccc34)cs1)cn2CCCN1CCOCC1`, for which the growth in test [1] is 24.5%; in [2] it was 12.9%; in test [3], 41.2%; in test [4], 62.7%; in test [5], 30.4%; in test [6], 31.9%. For the same compound, the growth was 43.7% in test [7], 69.5% in test [8], 33.1% in [9] and 75.4% in test [10].
Regarding `COc1cc(C(=O)C(=O)c2cc(OC)c(O)c(OC)c2)cc(OC)c1O`, the growth in [1] is 103%; in test [2], 103%; in test [3] it was 91.6%; in test [4] it was 99.8%; in [5], 98.4%; in test [6], 112%. The growth in [7] is 104%; in test [8] it was 89.8%; in test [9], 97%; in test [10] it was 107%.
In the case of `CCOC(=O)c1n[nH]n2c1nc(=O)c1cnn(C)c12`, the growth was 105% in [1]; 107% in test [2]; 103% in test [3]; 102% in [4]; 100% in [5]; 97.7% in [6]. Also, the growth is 105% in test [7], 106% in [8], 103% in [9] and 113% in test [10].
Take `NC(=S)N/N=C/c1cn(-c2ccccc2)nc1-c1cc2ccccc2oc1=O`: the growth was 28.2% in [1]; 14.7% in test [2]; 8.48% (active) in [3]; 56.6% in test [4]; 45.2% in test [5]; 67.5% in test [6]. Also, the growth in test [7] is 46.3%; in [8] it was 34.2%; in [9] it was 46.3%; in test [10], 69.7%.
`COc1ccc2c(c1)c(-c1nc(-c3cn(C)c4ncccc34)cs1)cn2CCO`: the growth in [1] is 61.1%; in test [2] it was 75.3%; in [3], 91.3%; in test [4], 90.2%; in test [5] it was 78.5%; in [6], 69.1%. Besides, the growth in [7] was 74.2%; in [8], 80.4%; in test [9], 59.3%; in test [10], 86%.
For the compound `COc1ccc(Cc2cnc(NC(=O)c3sc4ccccc4c3Cl)s2)cc1`, the growth in [1] was 15.9%; in [2], 8.15% (active); in [3], 9.6% (active); in test [4], 50.7%; in test [5], 20.8%; in test [6], 31.5%. For the same compound, the growth in [7] is 27.8%; in test [8] it was 35.7%; in test [9], 45.9%; in [10] it was 62.1%.
`CCCCCCCC/C=C\CCCCCCCCOc1ccccc1CC(=O)NCC[N+]1(C)CCCCC1`: the growth in test [1] was 102%; in [2], 9.78% (active); in test [3], 49.3%; in [4], 52.6%; in [5], 39%; in test [6], 3.49% (active). Moreover, the growth in test [7] is 86.5%; in test [8] it was 53.8%; in [9], 75.7%; in test [10], 84.2%.

(Values after PubChem BioAssay (NCI).)
